Source: PubChem BioAssay AID1159580 (chemical genetic matrix, 2015)
Among all 5,500 compounds or so, about 2,000 (36%) were called active. Not shown: some 18% with an inconclusive outcome. Rule as the data show it: active = normalized growth mostly below about 0.91 (no sharp cut-off); inconclusive = no clear call, values can overlap the other calls; inactive = mostly above about 0.92. Some of the results follow.

Assay: chemical genetic growth profiling, strain panel (AID 1159580);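 also: tested at 20 µM; growth read once vehicle control cultures reached saturation at 30 °C; 1 = growth at the plate median or of vehicle wells; lower values mean less growth of the strain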
Settings: growth OD

Measured: normalized growth

CN1CCCN=C1COC(=O)C(O)(c1ccccc1)C1CCCCC1 (configuration not stated)
inactive: S. cerevisiae deletion strains, locus YJR075W, strain HOC1, stronger effect = lower value 0.993 | S. cerevisiae deletion strains, locus YKL009W, strain mrt4, stronger effect = lower value 0.999 | S. cerevisiae deletion strains, locus YKL068W, stronger effect = lower value 0.989 | S. cerevisiae deletion strains, locus YKL085W, strain MDH1 (second series), stronger effect = lower value 1 | S. cerevisiae deletion strains, locus YKL085W, strain MDH1, stronger effect = lower value 1 | S. cerevisiae deletion strains, locus YKL160W, strain elf1, stronger effect = lower value 0.998 | S. cerevisiae deletion strains, locus YKL190W, strain CNB1, stronger effect = lower value 0.997 | S. cerevisiae deletion strains, locus YKR001C, strain vps1, stronger effect = lower value 0.975 | S. cerevisiae deletion strains, locus YKR026C, strain gcn3, stronger effect = lower value 0.997 | S. cerevisiae deletion strains, locus YKR091W, strain srl3, stronger effect = lower value 1 | S. cerevisiae deletion strains, locus YLL001W, strain dnm1, stronger effect = lower value 0.989 | S. cerevisiae deletion strains, locus YLL026W, stronger effect = lower value 0.991 | S. cerevisiae deletion strains, locus YLL041C, strain sdh2, stronger effect = lower value 0.998 | S. cerevisiae deletion strains, locus YLR027C, strain aat2, stronger effect = lower value 0.993 | S. cerevisiae deletion strains, locus YLR039C, strain RIC1, stronger effect = lower value 1.02 | S. cerevisiae deletion strains, locus YLR058C, strain SHM2, stronger effect = lower value 1.01 | S. cerevisiae deletion strains, locus YLR102C, strain apc9, stronger effect = lower value 0.993 | S. cerevisiae deletion strains, locus YLR113W, strain HOG1, stronger effect = lower value 1.01 | S. cerevisiae deletion strains, locus YLR221C, strain rsa3, stronger effect = lower value 0.992 | S. cerevisiae deletion strains, locus YLR258W, strain gsy2, stronger effect = lower value 1 | S. cerevisiae deletion strains, locus YLR262C, strain YPT6 (second series), stronger effect = lower value 0.988 | S. cerevisiae deletion strains, locus YLR262C, strain YPT6, stronger effect = lower value 1.02 | S. cerevisiae deletion strains, locus YLR268W, strain sec22, stronger effect = lower value 0.971 | S. cerevisiae deletion strains, locus YLR320W, strain mms22, stronger effect = lower value 1.01 | S. cerevisiae deletion strains, locus YLR330W, strain CHS5, stronger effect = lower value 1.01 | S. cerevisiae deletion strains, locus YLR342W, strain FKS1 (second series), stronger effect = lower value 1.02 | S. cerevisiae deletion strains, locus YLR342W, strain FKS1, stronger effect = lower value 1 | S. cerevisiae deletion strains, locus YLR357W, strain rsc2, stronger effect = lower value 0.976 | S. cerevisiae deletion strains, locus YLR370C, strain arc18, stronger effect = lower value 0.992 | S. cerevisiae deletion strains, locus YLR371W, strain rom2, stronger effect = lower value 0.993 | S. cerevisiae deletion strains, locus YLR384C, strain iki3, stronger effect = lower value 0.982 | S. cerevisiae deletion strains, locus YLR418C, strain cdc73, stronger effect = lower value 0.973 | S. cerevisiae deletion strains, locus YML016C, strain PPZ1, stronger effect = lower value 1.01 | S. cerevisiae deletion strains, locus YML032C, strain rad52, stronger effect = lower value 0.979 | S. cerevisiae deletion strains, locus YML120C, strain ndi1, stronger effect = lower value 1 | S. cerevisiae deletion strains, locus YML124C, strain tub3, stronger effect = lower value 0.992 | S. cerevisiae deletion strains, locus YMR058W, strain fet3, stronger effect = lower value 0.95 | S. cerevisiae deletion strains, locus YMR078C, strain ctf18, stronger effect = lower value 0.992 | S. cerevisiae deletion strains, locus YMR125W, strain sto1, stronger effect = lower value 0.992 | S. cerevisiae deletion strains, locus YMR129W, stronger effect = lower value 0.995 | S. cerevisiae deletion strains, locus YMR205C, strain PFK2, stronger effect = lower value 0.993 | S. cerevisiae deletion strains, locus YMR223W, strain ubp8, stronger effect = lower value 1 | S. cerevisiae deletion strains, locus YMR231W, strain pep5, stronger effect = lower value 0.99 | S. cerevisiae deletion strains, locus YMR263W, strain SAP30, stronger effect = lower value 1.01 | S. cerevisiae deletion strains, locus YMR307W, strain GAS1, stronger effect = lower value 1.03 | S. cerevisiae deletion strains, locus YNL067W, strain RPL9B, stronger effect = lower value 0.992 | S. cerevisiae deletion strains, locus YNL071W, strain lat1, stronger effect = lower value 0.994 | S. cerevisiae deletion strains, locus YNL128W, strain TEP1, stronger effect = lower value 1.01 | S. cerevisiae deletion strains, locus YNL153C, strain GIM3, stronger effect = lower value 1 | S. cerevisiae deletion strains, locus YNL183C, strain NPR1, stronger effect = lower value 0.947 | S. cerevisiae deletion strains, locus YNL209W, strain ssb2, stronger effect = lower value 0.99 | S. cerevisiae deletion strains, locus YNL233W, strain BNI4, stronger effect = lower value 0.998 | S. cerevisiae deletion strains, locus YNL248C, strain rpa49, stronger effect = lower value 0.993 | S. cerevisiae deletion strains, locus YNL250W, strain rad50, stronger effect = lower value 0.988 | S. cerevisiae deletion strains, locus YNL271C, strain bni1, stronger effect = lower value 0.987 | S. cerevisiae deletion strains, locus YNL298W, strain CLA4, stronger effect = lower value 0.994 | S. cerevisiae deletion strains, locus YNL307C, strain MCK1, stronger effect = lower value 0.981 | S. cerevisiae deletion strains, locus YNL322C, strain KRE1 (second series), stronger effect = lower value 1 | S. cerevisiae deletion strains, locus YNL322C, strain KRE1, stronger effect = lower value 1 | S. cerevisiae deletion strains, locus YNR049C, strain mso1, stronger effect = lower value 0.994 | S. cerevisiae deletion strains, locus YNR052C, strain pop2, stronger effect = lower value 0.999 | S. cerevisiae deletion strains, locus YOL006C, strain TOP1, stronger effect = lower value 1.04 | S. cerevisiae deletion strains, locus YOL012C, strain htz1 0.733 | S. cerevisiae deletion strains, locus YOL147C, strain pex11, stronger effect = lower value 0.99 | S. cerevisiae deletion strains, locus YOR001W, strain rrp6, stronger effect = lower value 1.01 | S. cerevisiae deletion strains, locus YOR061W, strain CKA2, stronger effect = lower value 1.01 | S. cerevisiae deletion strains, locus YOR069W, strain VPS5, stronger effect = lower value 1.01 | S. cerevisiae deletion strains, locus YOR070C, strain gyp1, stronger effect = lower value 1.01 | S. cerevisiae deletion strains, locus YOR080W, strain dia2, stronger effect = lower value 0.996 | S. cerevisiae deletion strains, locus YOR083W, strain WHI5, stronger effect = lower value 0.995 | S. cerevisiae deletion strains, locus YOR106W, strain vam3, stronger effect = lower value 1.01 | S. cerevisiae deletion strains, locus YOR136W, strain idh2, stronger effect = lower value 0.991 | S. cerevisiae deletion strains, locus YOR144C, strain elg1, stronger effect = lower value 0.991 | S. cerevisiae deletion strains, locus YOR184W, strain ser1, stronger effect = lower value 1 | S. cerevisiae deletion strains, locus YOR231W, strain MKK1, stronger effect = lower value 1 | S. cerevisiae deletion strains, locus YOR265W, strain rbl2, stronger effect = lower value 0.984 | S. cerevisiae deletion strains, locus YOR270C, strain vph1, stronger effect = lower value 1.02 | S. cerevisiae deletion strains, locus YOR290C, strain snf2, stronger effect = lower value 1.02 | S. cerevisiae deletion strains, locus YOR316C, strain cot1, stronger effect = lower value 1 | S. cerevisiae deletion strains, locus YPL051W, strain arl3, stronger effect = lower value 0.997 | S. cerevisiae deletion strains, locus YPL055C, strain LGE1, stronger effect = lower value 0.998 | S. cerevisiae deletion strains, locus YPL078C, strain atp4, stronger effect = lower value 0.998 | S. cerevisiae deletion strains, locus YPL106C, strain sse1, stronger effect = lower value 0.989 | S. cerevisiae deletion strains, locus YPL240C, strain hsp82, stronger effect = lower value 0.991 | S. cerevisiae deletion strains, locus YPL241C, strain CIN2, stronger effect = lower value 1.01 | S. cerevisiae deletion strains, locus YPL256C, strain CLN2, stronger effect = lower value 0.992 | S. cerevisiae deletion strains, locus YPR119W, strain clb2, stronger effect = lower value 0.993 | S. cerevisiae deletion strains, locus YPR141C, strain kar3, stronger effect = lower value 0.994 | S. cerevisiae deletion strains, locus YPR163C, strain tif3, stronger effect = lower value 0.991 | S. cerevisiae deletion strains, locus YPR167C, strain met16, stronger effect = lower value 0.987 | S. cerevisiae deletion strains, strain wtn01, stronger effect = lower value 0.966 | S. cerevisiae strains, strain wild type, stronger effect = lower value 1
